p53 reactivator – re-activators of mutant p53 | H1299 p53-A138V BP100-luciferase reporter, luminescence, 24 h | Potency, µM (titrated, usually from 92.2 µM), without a hit: at the highest dose activity change, positive = activation, most hits filed as activators | hit rate 0.063% among 320,000 | AID 504706; also: potency is read from the fitted curve at half-maximal effect; % of control where 0% means no effect; nearly all actives have a fitted effect of over 45% in size
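p53-null H1299 cells stably carrying temperature-sensitive p53-A138V and a BP100-luciferase reporter were pinned with compounds (4-point, 1:5 series) and held 24 hrs at 37 deg C. Luminescence was read 10 min after detection reagent.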
RORg inh – blocks mouse ROR gamma transcriptional activity. P51450. Drosophila S2 Gal4-RORgamma UAS-luciferase reporter, 20 h. Potency, µM (doses to about 53.6 µM), inactives show top-dose activity change, negative = inhibition, actives largely listed as inhibitors. hit rate 5.4% among 310,000. AID 2551; also: potency is read from the fitted curve at half-maximal effect; % is scaled to controls: 0 for no effect and ±100 for the full control effect; nearly all actives have a fitted effect of over 60% in size
Target sequence (P51450 whole entry, looked up, the tested form may be a part): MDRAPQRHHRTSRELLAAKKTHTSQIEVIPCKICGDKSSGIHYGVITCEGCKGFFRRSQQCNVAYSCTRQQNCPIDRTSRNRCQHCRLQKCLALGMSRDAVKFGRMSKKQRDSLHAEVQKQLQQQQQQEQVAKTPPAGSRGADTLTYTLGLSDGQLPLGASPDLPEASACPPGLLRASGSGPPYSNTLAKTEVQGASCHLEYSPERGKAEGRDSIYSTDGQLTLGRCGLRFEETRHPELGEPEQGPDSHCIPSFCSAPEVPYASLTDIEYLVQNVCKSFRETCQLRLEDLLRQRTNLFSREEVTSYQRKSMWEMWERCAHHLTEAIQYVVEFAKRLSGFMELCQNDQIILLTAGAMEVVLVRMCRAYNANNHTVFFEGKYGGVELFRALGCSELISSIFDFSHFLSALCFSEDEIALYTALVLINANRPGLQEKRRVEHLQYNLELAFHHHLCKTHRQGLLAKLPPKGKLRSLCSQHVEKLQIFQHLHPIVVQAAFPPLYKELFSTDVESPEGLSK
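Read-out: Photinus luciferase luminescence; inhibitors lower reporter signal. Insect Schneider cells with Gal4-ROR gamma fusion under metallothionein promoter, UAS reporter; 700 uM final copper sulfate induction, 20 hr, ambient temperature.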
Giardia kill – kills Giardia lamblia; Giardia lamblia trophozoite viability; activity change, % at 7.66 µM, hits read low; hit rate 0.15% among 340,000; in the data active = activity change below about -80%; inconclusive = between about -30% and that limit;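 also: parasites exposed to compound for two days anaerobically before the ATP read; % is scaled to controls: 0 for no effect and ±100 for the full control effect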
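Media and compound were dispensed first, then trophozoites at 100 cells/well; plates sat 48 hrs at 37 deg C without oxygen before ATP luminescence reagent was added and read after 15-30 min at room temperature.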
ELG1 DNA repair – inhibitors of ELG1-dependent DNA repair in HEK293T cells; HEK293T ELG1-luciferase reporter, luminescence, 16 h; DNA damage induced by 5-fluorouridine; Potency, µM (highest dose often 46.1 µM), without a hit: at the top dose activity change, negative = inhibition, actives largely listed as inhibitors; hit rate 2.3% among 330,000; AID 504467; also: potency is read from the fitted curve at half-maximal effect; % is scaled to controls: 0 for no effect and ±100 for the full control effect; nearly all actives have a fitted effect of over 55% in size
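Luminescence from the luciferase reporter, measured 30 min after ONE-Glo reagent at room temperature, was the read-out. Beforehand, 2,000 cells per well were exposed for 16 hr at 37 °C to 5-fluorouridine together with compound or vehicle.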
VP16 counter – counter-screen for ROR gamma inhibitors: Gal4-VP16 reporter; Drosophila S2 Gal4-VP16 UAS-luciferase, luminescence, 20 h; Potency, µM (doses to about 53.6 µM), for the others: at the highest dose activity, negative = inhibition, most hits filed as inhibitors; AID 2546; hit rate 3.5% among 310,000;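 also: Gal4-VP16 expression switched on by copper sulfate through the metallothionein promoter; potency is read from the fitted curve at half-maximal effect; % is scaled to controls: 0 for no effect and ±100 for the full control effect; nearly all actives have a fitted effect of over 50% in size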
BRCA1 expr up – activators of BRCA1 expression. MCF7-BRCA1-FFLuc reporter, luminescence, 48 h; response scale: scaled: vehicle 0%, 10 µM genistein 100%. Potency, µM (highest dose often 46.1 µM), for inactives: at the highest dose activation, most hits filed as activators. hit rate 1.1% among 380,000; also: potency is read from the fitted curve at half-maximal effect; nearly all actives have a fitted effect of over 80% in size
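Using MCF7 cells harboring a BRCA1 firefly luciferase reporter, plated 2 h before compound pinning, the screen measured luminescence after 48 h incubation. Responses were normalized to DMSO and 10 microM genistein, then fitted for concentration-effect.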
An asterisk follows results filed as active; ? = inconclusive; . = not tested or not shown. Compounds with a hit are over-represented: about 7.6% of the library has one in this group of screens. Unless noted, calls follow the shape of the dose curve; as a rule, active = well fitted curve in the direction sought with a large enough effect; inconclusive = small, poorly fitted or top-dose-only effect, or another doubt; inactive = no such curve, though single readings can be large; an effect the other way counts as inactive or inconclusive.

SMILES	p53 reactivator	RORg inh	Giardia kill	ELG1 DNA repair	VP16 counter	BRCA1 expr up
C=CCOc1c(Br)cc(CNn2cn[nH]c2=S)cc1OC	-3%	10µM*	4	13%	-2%	0%
CC(C)(C)Cc1nc(-c2ccccn2)no1	?	6%	3	?	7%	10µM*
C=CC[C@@H](Cc1ccc(F)cc1)C(=O)OC[C@H]1CCCN1C(=O)[C@@H](CC=C)CC(=O)N[C@H](CO)Cc1ccccc1	17%	.	6	?	.	-42%
COc1ccc(CCn2c(C3CCCCC3)nc3c(c(=O)c4ccccc4n3C)c2=O)cc1	-3%	4%	-14	16µM*	-13%	-59%
CCn1c(-c2ccccc2O)n[nH]c1=S	7%	13µM*	-7	12%	-26%	5%
O=C(Cc1c(Cl)cccc1Cl)Nc1ccncc1Cl	6%	-8%	-10	22%	2%	-2%
CCC(C(=O)NCc1ccccc1)n1ncn2c(cc3occc32)c1=O (centres undefined)	.	.	.	.	.	8%
OCCC1CN(Cc2cc(F)ccc2-n2cccn2)CCN1C1CCCC1 (centres undefined)	-2%	7%	25	-4%	-6%	-23%
CC(=NNC(=S)Nc1cccc(Cl)c1)c1ccccn1	.	.	-27	.	.	?
Cc1ccc(S(=O)(=O)N2CCOCC2)cc1NC(=O)CSc1nnc2cc(C)c3ccccc3n12	-15%	37%	-1	18µM*	0%	-20%
Cc1sc2nc(SCC(=O)c3cc(C)n(CC4CCCO4)c3C)n(C(C)C)c(=O)c2c1C (centres undefined)	2%	?	-18	-2%	11µM*	-9%
COc1cccc(NC(=S)Nc2cccc3ccccc23)c1	7%	0.11µM*	-11	?	6.3µM*	-24%
O=[N+]([O-])c1cccnc1Oc1cc(Cl)c(Cl)cc1Cl	.	.	.	.	.	9%
N=c1ccn(Cc2cccc(F)c2)cc1	0%	?	26	2%	10µM*	-24%
CCCCSc1nnc(-c2ccccc2)c2ccccc12	-10%	70%	-3	4%	13µM*	-32%
O=[N+]([O-])c1c(NCCCO)cc(N2CCN(Cc3ccc4c(c3)OCO4)CC2)c2nonc12	-8%	5µM*	-5	23µM*	3.5µM*	-40%
CCCCCC(=O)Nc1cccc(C2=NOC3(C2)C[C@@H](C(N)=O)N(C(=O)c2cc([N+](=O)[O-])cc([N+](=O)[O-])c2)C3)c1 (some centres undefined)	-3%	6%	7	-2%	2%	-5%
CN(Cc1ccccc1)C(=O)COc1ccc2ccccc2c1	.	.	0	.	.	46%
CC(C)(C)c1ccc(-c2noc(CCC(N)=O)n2)cc1	-4%	?	-29	?	-17%	?
CNc1nc(C)nc(-n2nc(C)cc2C)n1	11%	6.3µM*	8	?	?	19%
CC(Oc1ccccc1)C(=O)N1CCN(C(=O)C(C)Oc2ccccc2)CC1 (centres undefined)	-10%	7%	-9	6.5µM*	2%	12%
COc1ccc(C(=O)NCCSc2ccccc2)cc1	?	11µM*	9	?	?	7%
Brc1ccccc1OCCCN1CCCC1	-2%	-42%	8	-1%	-1%	23%
CNC(=S)N1N=C(c2cccs2)CC1c1ccc(OC)cc1 (centres undefined)	.	20µM*	-16	18%	-9%	-33%
Cc1cccc(N=Nc2c(C)[nH]n(C(N)=S)c2=O)c1C	4%	0.4µM*	.	?	1.6µM*	.
CCOc1ncccc1C(=O)Nc1ccc(S(=O)(=O)Nc2cc(C)nc(C)n2)cc1	-5%	.	-14	-2%	.	-34%
CC1CCN(C(=O)C2CCN(c3ncnc4c3nc3n4CCCCC3)CC2)CC1	2%	30%	1	-3%	-2%	-55%
